14 compounds from PubChem BioAssay (NCATS) can be followed below.

Results filed as inconclusive are left out. Activity calls are given as the source filed them. Unless noted, calls come from the whole dose curve; as a rule, active = well fitted curve in the direction sought with a large enough effect; inconclusive = small, poorly fitted or top-dose-only effect, or another doubt; inactive = no such curve, though single readings can be large; an effect the other way counts as inactive or inconclusive.

Test [1] can be described thus: S16 Schwann cell PMP22 intronic element firefly luciferase assay (AID 624032). Note: nearly all actives have a fitted effect of over 30% in size. Note: potency is the fitted concentration of half-maximal effect. The procedure, abridged:
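Luciferase reporter of PMP22 intronic-element expression in stably transfected S16 rat Schwann cells, read by ONE-Glo luminescence after 24 h compound exposure at 37 C. Activity scaled between DMSO (0%) and positive-control PTC124; concentration-effect curves quality-classified.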

Test [2] can be described thus: S16 Schwann cell PMP22 intronic element beta-lactamase assay (AID 624044; calls by dose curve; note: nearly all actives have a fitted effect of over 15% in size). In a few lines:
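Rat S16 Schwann cells with beta-Lac driven by a PMP22 intronic element, compound-treated 24 h at 37 °C. LiveBLAzer FRET B/G read: 460 nm normalized to potassium clavulanate vs DMSO; 535 nm FRET as viability; concentration-effect curves classified.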

The test system of the next test is 3D7. Briefly: qHTS profiling for inhibitors of Plasmodium falciparum proliferation (AID 504749). Note: nearly all actives have a fitted effect of over 60% in size. Note: potency is the fitted concentration of half-maximal effect. The conditions noted are these: P. falciparum in erythrocytes, SYBR Green DNA, 72 h; series mostly up to 12.8 µM. In a few lines: (§1)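 Three-day growth assay of blood-stage parasites in erythrocytes (0.3% parasitemia, 2.5% hematocrit) at 37 C, 5% CO2, quantified by SYBR Green DNA staining after overnight detergent lysis.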

For another test, the system named is AA1029. Described as above. The conditions noted are these: P. falciparum in erythrocytes, SYBR Green DNA, 72 h; series mostly up to 12.8 µM. The procedure, abridged:
as §1

Another test relates to CP194. Described as above. The conditions noted are these: P. falciparum in erythrocytes, SYBR Green DNA, 72 h; series mostly up to 12.8 µM. In a few lines: as §1
In another test the test system is CP203. The test is described as above. The conditions noted are these: P. falciparum in erythrocytes, SYBR Green DNA, 72 h; series mostly up to 12.8 µM. The procedure, abridged: as §1
A further test concerns CP211. Described as above. The conditions noted are these: P. falciparum in erythrocytes, SYBR Green DNA, 72 h; series mostly up to 12.8 µM. The procedure, abridged: as §1
The test system of a further test is CP215. The test is described as above. The conditions noted are these: P. falciparum in erythrocytes, SYBR Green DNA, 72 h; series mostly up to 28.7 µM. In a few lines: as §1
In a further test the test system is CP260. The test is described as above. The conditions noted are these: P. falciparum in erythrocytes, SYBR Green DNA, 72 h; series mostly up to 12.8 µM. In a few lines: as §1
A further test deals with CP266. The test is described as above. The conditions noted are these: P. falciparum in erythrocytes, SYBR Green DNA, 72 h; series mostly up to 28.7 µM. In a few lines:
as §1

The test system of another test is CP297. The test is described as above. The conditions noted are these: P. falciparum in erythrocytes, SYBR Green DNA, 72 h; series mostly up to 12.8 µM. In a few lines: as §1
The subject of the next test is CP315. The description is as above. The conditions noted are these: P. falciparum in erythrocytes, SYBR Green DNA, 72 h; series mostly up to 12.8 µM. The procedure, abridged: as §1
For the next test, the system named is DIV14. The description is as above. The conditions noted are these: P. falciparum in erythrocytes, SYBR Green DNA, 72 h; series mostly up to 12.8 µM. In a few lines:
as §1

Another test relates to DIV17. Described as above. The conditions noted are these: P. falciparum in erythrocytes, SYBR Green DNA, 72 h; series mostly up to 12.8 µM. The procedure, abridged:
as §1

In another test the test system is GB4. Described as above. The conditions noted are these: P. falciparum in erythrocytes, SYBR Green DNA, 72 h; series mostly up to 12.8 µM. The procedure, abridged:
as §1

A further test relates to ICS. Described as above. The conditions noted are these: P. falciparum in erythrocytes, SYBR Green DNA, 72 h; series mostly up to 12.8 µM. The procedure, abridged:
as §1

The test system of a further test is P93_24. The description is as above. The conditions noted are these: P. falciparum in erythrocytes, SYBR Green DNA, 72 h; series mostly up to 12.8 µM. The procedure, abridged: as §1
A further test relates to PAD. The description is as above. The conditions noted are these: P. falciparum in erythrocytes, SYBR Green DNA, 72 h; series mostly up to 12.8 µM. In a few lines:
as §1

The next test deals with TAB109. The test is described as above. The conditions noted are these: P. falciparum in erythrocytes, SYBR Green DNA, 72 h; series mostly up to 12.8 µM. The procedure, abridged:
as §1

For another test, the system named is W2. Described as above. The conditions noted are these: P. falciparum in erythrocytes, SYBR Green DNA, 72 h; series mostly up to 12.8 µM. The procedure, abridged: as §1

With `CC(=O)OCC1=C(C(=O)O)N2C(=O)[C@@H](NC(=O)CSc3ccncc3)[C@@H]2SC1`, the Potency result (in test [1]; in the test on 3D7; with AA1029; in the test with CP194; in the test on CP203; with CP211) was “inactive” throughout. The Potency entry with CP215, in the test with CP260, with CP266, with CP297, in the test with CP315 and with DIV14 was “inactive” each time. In addition, the Potency result in the test on DIV17, in the test on GB4, in the test with ICS, in the test with P93_24, in the test on PAD and with TAB109 was “inactive” throughout. Moreover, in the test with W2, the Potency entry is “inactive”. In addition, in [2], the result was inactive.
As to `O=C(C1CCCCC1)N1CC(=O)N2CCc3ccccc3[C@@H]2C1`, the Potency in test [1] is 36100 nM (active). In addition, the compound was called inactive in test [2].
For `CC(C)NC[C@H](O)c1cc(O)cc(O)c1`, the Potency entry with 3D7, with AA1029, in the test with CP194, in the test on CP203, in the test with CP211 and in the test on CP215 was “inactive” each time. In addition, the Potency entry in the test with CP266, in the test with CP297, in the test with CP315, in the test on DIV14, in the test on DIV17 and with GB4 was “inactive” in each case. Also, the Potency result in the test with ICS, in the test with P93_24, in the test on PAD, with TAB109 and with W2 was “inactive” each time.
On to `C[C@@H](CCc1ccccc1)NC[C@H](O)c1ccc(O)c(C(N)=O)c1`, for which the Potency entry (in test [1]; in the test on AA1029; in the test with CP194; in the test on CP203; in the test on CP211; in the test on CP215) was “inactive” each time. The Potency result in the test with CP260, with CP266, in the test on CP297, in the test on CP315, with P93_24 and in the test with TAB109 was “inactive” throughout. In addition, the result in [2] was inactive.
Turning to `CN(C)[C@@H]1C(=O)C(C(N)=O)=C(O)[C@]2(O)C(=O)C3=C(O)c4c(O)ccc(Cl)c4[C@H](O)[C@H]3C[C@@H]12`, the Potency result (in test [1]; in the test with CP194; with CP203; in the test with CP211; in the test on CP215; in the test with CP266) was “inactive” in each case. Further, the Potency entry in the test with CP297, in the test on CP315, with DIV14 and with DIV17 was “inactive” throughout. For the same compound, the result in test [2] was inactive. In addition, the Potency is 3980 nM (active) with ICS and 5360 nM (active) in the test with W2.
As to `CCCN[C@@H](C)C(=O)Nc1ccccc1C`, the Potency entry (in test [1]; in the test on 3D7; in the test on AA1029; with CP194; with CP203; in the test with CP211) was “inactive” each time. For the same compound, the Potency entry in the test on CP215, in the test on CP260, with CP297, in the test on CP315, in the test on DIV14 and in the test on DIV17 was “inactive” throughout. The Potency result in the test on GB4, in the test with ICS, in the test with P93_24, with PAD, with TAB109 and in the test with W2 was “inactive” each time. For the same compound, the compound was classed as inactive in test [2].
`O=C(c1ccccc1)c1ccc2n1CC[C@H]2C(=O)O`: the Potency entry (in [1]; in the test with 3D7; in the test with AA1029; in the test on CP194; in the test on CP203; in the test with CP211) was “inactive” throughout. In addition, the Potency result with CP215, in the test on CP260, in the test on CP315, in the test on DIV14, with DIV17 and in the test on GB4 was “inactive” throughout. The Potency entry in the test on ICS, in the test with P93_24, in the test on PAD, with TAB109 and with W2 was “inactive” each time. The result in test [2] was inactive.
Consider `CC[C@]1(C)CC(=O)NC1=O`, for which the Potency result (in [1]; with 3D7; in the test on AA1029; in the test with CP194; in the test on CP211; in the test on CP215) was “inactive” throughout. The Potency entry in the test with CP260, in the test with CP266, in the test with CP297, in the test on CP315, in the test with DIV14 and in the test with DIV17 was “inactive” in each case. Also, the Potency result in the test with GB4, in the test with ICS, in the test on P93_24, with PAD, in the test with TAB109 and in the test with W2 was “inactive” each time. Also, the result in test [2] was inactive.
Consider `N[C@@H](CO)C(=O)NNCc1ccc(O)c(O)c1O`, for which the Potency entry (in [1]; in the test on 3D7; in the test on AA1029; in the test on CP194; in the test on CP203; in the test with CP211) was “inactive” each time. Moreover, the Potency result in the test on CP215, in the test on CP260, in the test with CP266, in the test on CP297, in the test on CP315 and with DIV14 was “inactive” throughout. Besides, the Potency result in the test with DIV17, with GB4, with ICS, in the test with P93_24, in the test on PAD and in the test on TAB109 was “inactive” each time. Further, the call in [2] was inactive.
In the case of `CO[C@]1(NC(=O)CSCC#N)C(=O)N2C(C(=O)O)=C(CSc3nnnn3C)CS[C@H]21`, the Potency result (in test [1]; with 3D7; in the test with AA1029; with CP194; in the test with CP203; in the test on CP211) was “inactive” in each case. Besides, the Potency entry in the test on CP215, with CP260, in the test on CP315, with DIV14, in the test on DIV17 and with GB4 was “inactive” in each case. Also, the Potency result with ICS, in the test on P93_24, in the test with PAD, in the test with TAB109 and in the test on W2 was “inactive” each time.
For `C[C@@H]1c2cccc(O)c2C(O)=C2C(=O)[C@@]3(O)C(O)=C(C(N)=O)C(=O)[C@@H](N(C)C)[C@@H]3[C@@H](O)[C@@H]21`, the Potency entry (in test [1]; with CP211; in the test on CP215) was “inactive” each time. Moreover, in [2], the outcome was inactive. In addition, the Potency is 3550 nM (active) in the test with ICS and 4260 nM (active) with W2.
For `CC(C)(C)NC[C@H](O)c1cc(O)cc(O)c1`, the Potency result in the test with 3D7, in the test with AA1029, with CP194, in the test on CP203, in the test on CP215 and in the test on CP260 was “inactive” throughout. In addition, the Potency entry with CP266, with CP297, in the test on CP315, in the test on DIV17, with GB4 and in the test on ICS was “inactive” throughout. Further, the Potency result in the test with P93_24, in the test on PAD and in the test with W2 was “inactive” throughout.
Turning to `CCCN(CCC)C(=O)[C@@H](CCC(=O)O)NC(=O)c1ccccc1`, the Potency result (in test [1]; in the test with 3D7; in the test on AA1029; with CP194; in the test on CP203; in the test on CP211) was “inactive” throughout. For the same compound, the Potency result with CP215, with CP260, with CP266, with CP315, in the test on DIV14 and with DIV17 was “inactive” each time. In addition, the Potency result with GB4, with ICS, in the test with P93_24, in the test on PAD, in the test with TAB109 and with W2 was “inactive” throughout.
In the case of `NC(=O)c1cc[n+](CC2=C(C(=O)O)N3C(=O)[C@@H](NC(=O)[C@H](c4ccccc4)S(=O)(=O)[O-])[C@@H]3SC2)cc1`, the Potency result in test [1] is “inactive”. For the same compound, the compound was classed as inactive in [2]. Further, the Potency is 1120 nM (active) in the test with 3D7; 1410 nM (active) with CP260; 6420 nM (active) with CP297; 721 nM (active) in the test on DIV14; 572 nM (active) in the test on DIV17; 907 nM (active) in the test on GB4. The Potency in the test on ICS is 355 nM (active); with P93_24, 1260 nM (active); with PAD it was 1410 nM (active); with TAB109, 1410 nM (active); in the test on W2, 510 nM (active).
